In PubChem BioAssay (NCATS):
Results filed as inconclusive are left out. The source made the active and inactive calls. Unless noted, the call rests on the fitted dose curve; in most records, active means well fitted curve in the direction sought with a large enough effect; inconclusive means small, poorly fitted or top-dose-only effect, or another doubt; inactive means no such curve, though single readings can be large; an effect the other way counts as inactive or inconclusive.

biological target: Peptidyl-prolyl cis-trans isomerase NIMA-interacting 1 (Homo sapiens) (UniProt Q13526); assay: qHTS Validation Assay to Find Inhibitors of Pin1 (AID 504536; active means well fitted inhibition curve with a large enough effect in the polarisation, with a control signal flat, not every such curve was filed as active; the % refers to the polarisation;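 further: 0% = full Pin1 enzyme wells and -100% = no-enzyme wells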); conditions: Pin1 fluorescence polarization peptide binding assay; series mostly up to 57.5 µM; activity, negative = inhibition: at the top concentration
Sequence (Q13526 whole entry, looked up): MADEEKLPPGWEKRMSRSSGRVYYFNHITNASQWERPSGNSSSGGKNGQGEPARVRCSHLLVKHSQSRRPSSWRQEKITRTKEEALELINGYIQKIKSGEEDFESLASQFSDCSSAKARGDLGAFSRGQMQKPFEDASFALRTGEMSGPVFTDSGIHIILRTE
How it was run: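 Fluorescence polarization competition: compounds (titration) displace HiFluor-488-labeled Pin1-1b peptide from Pin1 (0.3 uM final) in pH 7.5 HEPES buffer with DTT, 10 min at room temperature; %Activity normalized to no-enzyme wells, curves fitted.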

Row | SMILES | activity, negative = inhibition
1 | CCN(CC)CCNC(=O)c1ccc(NS(C)(=O)=O)cc1 | 5.26% (inactive)
2 | Cc1nn(-c2ccccc2)c(C)c1/C=N/N1CCN(Cc2ccccc2)CC1 | 0.449% (inactive)
3 | O=C1NC(=O)/C(=C/c2ccc3c(c2)OC(F)(F)O3)S1 | 0.523% (inactive)
4 | CC(C)N(CCC(=O)c1ccc2ccccc2c1)Cc1ccccc1 | 13.7% (inactive)
5 | CN(C)c1cc2c(Nc3ccc4c(cnn4Cc4ccccc4)c3)ncnc2cn1 | -3.08% (inactive)
6 | Nc1ncnc2n[nH]c(Nc3ccc(F)cc3)c12 | -0.387% (inactive)
7 | COC(=O)C1=CO[C@@H](O)[C@@H]2C(CO)=CC[C@H]12 | 7.92% (inactive)
8 | N[C@@H](Cn1ccc(=O)c(O)c1)C(=O)O | -2.29% (inactive)
9 | O=C1NC(c2cccc([N+](=O)[O-])c2)=CCN1c1ccccc1O | 2.46% (inactive)
10 | COc1cccc2c1[C@@H]1CN(CCCCn3c(=O)[nH]c4c(sc5ncc(-c6ccccc6)nc54)c3=O)C[C@@H]1CO2 | 2.98% (inactive)
11 | Clc1ccc2c(c1)N=C(N1CCNCC1)c1ccccc1N2 | 1.43% (inactive)
12 | C[N+](C)(C)CCO | -5.59% (inactive)
13 | COc1ccccc1N1CCN(CCN2C(=O)CC3(CCCC3)CC2=O)CC1 | 1.58% (inactive)
14 | Cn1cnc2c(NCc3ccccc3)nc(NCCO)nc21 | -17.6% (inactive)
15 | NC(N)=NCCCCN=C(N)N | 1.87% (inactive)

biological target: Phosphoglycerate kinase, glycosomal (Trypanosoma brucei brucei) (UniProt P07378); assay: qHTS Validation Assay to Find Inhibitors of Phosphoglycerate Kinase (AID 504547); conditions: enzymatic PGK inhibition, coupled luminescence read-out; series mostly up to 57.5 µM; activity, negative = inhibition: at the top concentration;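 further: control wells lack PGK and mark full inhibition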
Sequence (P07378 whole entry, looked up): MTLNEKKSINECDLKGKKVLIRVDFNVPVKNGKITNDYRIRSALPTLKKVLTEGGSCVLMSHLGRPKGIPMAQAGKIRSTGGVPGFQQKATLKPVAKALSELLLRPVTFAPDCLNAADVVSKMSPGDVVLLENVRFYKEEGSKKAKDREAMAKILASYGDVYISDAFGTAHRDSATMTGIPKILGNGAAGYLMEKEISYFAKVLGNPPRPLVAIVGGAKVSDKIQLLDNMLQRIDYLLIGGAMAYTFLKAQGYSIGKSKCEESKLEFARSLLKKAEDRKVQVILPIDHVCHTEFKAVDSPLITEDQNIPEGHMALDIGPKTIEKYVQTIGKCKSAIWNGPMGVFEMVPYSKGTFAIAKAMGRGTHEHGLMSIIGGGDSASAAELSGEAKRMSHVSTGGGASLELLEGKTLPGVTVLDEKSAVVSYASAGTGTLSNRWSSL
How it was run: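 Inhibition of the enzyme is judged by a Kinase-Glo Plus luminescent signal following a one-hour incubation at room temperature. Because 1,3-BPG is unstable, it is made in situ by GAPDH at 100nM final; no-PGK wells define the baseline.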

Row | SMILES | activity, negative = inhibition
16 | CCN(CC)CCNC(=O)c1ccc(NS(C)(=O)=O)cc1 | 0.5% (inactive)
17 | Cc1nn(-c2ccccc2)c(C)c1/C=N/N1CCN(Cc2ccccc2)CC1 | 5.92% (inactive)
18 | O=C1NC(=O)/C(=C/c2ccc3c(c2)OC(F)(F)O3)S1 | 16.4% (inactive)
19 | CC(C)N(CCC(=O)c1ccc2ccccc2c1)Cc1ccccc1 | 7.47% (inactive)
20 | CN(C)c1cc2c(Nc3ccc4c(cnn4Cc4ccccc4)c3)ncnc2cn1 | 8.83% (inactive)
21 | Nc1ncnc2n[nH]c(Nc3ccc(F)cc3)c12 | 7.31% (inactive)
22 | O=[N+]([O-])c1ccc(-c2nc(-c3ccc(F)cc3)c(-c3ccncc3)[nH]2)cc1 | -7.31% (inactive)
23 | COC(=O)C1=CO[C@@H](O)[C@@H]2C(CO)=CC[C@H]12 | 8.54% (inactive)
24 | N[C@@H](Cn1ccc(=O)c(O)c1)C(=O)O | 11.5% (inactive)
25 | O=C1NC(c2cccc([N+](=O)[O-])c2)=CCN1c1ccccc1O | 1.48% (inactive)
26 | Brc1ccc([C@H]2CN3CCSC3=N2)cc1 | -2.39% (inactive)
27 | COc1cccc2c1[C@@H]1CN(CCCCn3c(=O)[nH]c4c(sc5ncc(-c6ccccc6)nc54)c3=O)C[C@@H]1CO2 | 6.98% (inactive)
28 | Clc1ccc2c(c1)N=C(N1CCNCC1)c1ccccc1N2 | 15.4% (inactive)
29 | C[N+](C)(C)CCO | 0.483% (inactive)
30 | COc1ccccc1N1CCN(CCN2C(=O)CC3(CCCC3)CC2=O)CC1 | 9.75% (inactive)
31 | Cn1cnc2c(NCc3ccccc3)nc(NCCO)nc21 | -1.4% (inactive)
32 | NC(N)=NCCCCN=C(N)N | 6.95% (inactive)

biological target: phosphoglycerate mutase (Leishmania major) (UniProt Q4Q090); assay: qHTS Validation Assay to Find Inhibitors of Phosphoglycerate Mutase (AID 504548); conditions: biochemical enzyme activity; series mostly up to 57.5 µM; activity change, negative = inhibition: at the top concentration; further: on the % scale 0 is the no-effect control and ±100 the full control effect
Sequence (Q4Q090 1-553): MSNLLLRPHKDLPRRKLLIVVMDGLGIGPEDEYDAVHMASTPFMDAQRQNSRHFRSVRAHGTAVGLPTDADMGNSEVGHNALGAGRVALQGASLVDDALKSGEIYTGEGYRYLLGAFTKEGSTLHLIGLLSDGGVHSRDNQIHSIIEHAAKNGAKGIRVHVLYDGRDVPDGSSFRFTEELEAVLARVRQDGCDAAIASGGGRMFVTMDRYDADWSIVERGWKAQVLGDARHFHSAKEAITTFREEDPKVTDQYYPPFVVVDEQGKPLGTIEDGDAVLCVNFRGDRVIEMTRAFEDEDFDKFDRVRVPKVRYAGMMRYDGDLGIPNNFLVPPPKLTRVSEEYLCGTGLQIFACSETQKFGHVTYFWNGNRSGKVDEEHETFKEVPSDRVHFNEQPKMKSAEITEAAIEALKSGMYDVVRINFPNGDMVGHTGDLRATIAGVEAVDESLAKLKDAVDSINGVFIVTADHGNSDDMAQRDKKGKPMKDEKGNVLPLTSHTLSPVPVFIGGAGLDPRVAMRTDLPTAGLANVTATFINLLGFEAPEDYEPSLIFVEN
How it was run: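 Luminescent end-point read-out via Kinase-GloPlus after a 10-minute development. Reaction: 1.25nM Leishmania major PGAM with substrate and compound, 45 minutes at room temperature in TEA buffer (pH 7.6) with MgCl2 and Tween-20.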

Row | SMILES | activity change, negative = inhibition
33 | CCN(CC)CCNC(=O)c1ccc(NS(C)(=O)=O)cc1 | 4.13% (inactive)
34 | Cc1nn(-c2ccccc2)c(C)c1/C=N/N1CCN(Cc2ccccc2)CC1 | 16.1% (inactive)
35 | O=C1NC(=O)/C(=C/c2ccc3c(c2)OC(F)(F)O3)S1 | -5.15% (inactive)
36 | CN(C)c1cc2c(Nc3ccc4c(cnn4Cc4ccccc4)c3)ncnc2cn1 | 10.3% (inactive)
37 | Nc1ncnc2n[nH]c(Nc3ccc(F)cc3)c12 | 1.3% (inactive)
38 | O=[N+]([O-])c1ccc(-c2nc(-c3ccc(F)cc3)c(-c3ccncc3)[nH]2)cc1 | -5.12% (inactive)
39 | COC(=O)C1=CO[C@@H](O)[C@@H]2C(CO)=CC[C@H]12 | -0.665% (inactive)
40 | N[C@@H](Cn1ccc(=O)c(O)c1)C(=O)O | -3.24% (inactive)
41 | O=C1NC(c2cccc([N+](=O)[O-])c2)=CCN1c1ccccc1O | 2.96% (inactive)
42 | Brc1ccc([C@H]2CN3CCSC3=N2)cc1 | 13.7% (inactive)
43 | COc1cccc2c1[C@@H]1CN(CCCCn3c(=O)[nH]c4c(sc5ncc(-c6ccccc6)nc54)c3=O)C[C@@H]1CO2 | -2.94% (inactive)
44 | Clc1ccc2c(c1)N=C(N1CCNCC1)c1ccccc1N2 | -5.01% (inactive)
45 | C[N+](C)(C)CCO | 3.88% (inactive)
46 | COc1ccccc1N1CCN(CCN2C(=O)CC3(CCCC3)CC2=O)CC1 | 1.07% (inactive)
47 | Cn1cnc2c(NCc3ccccc3)nc(NCCO)nc21 | -1% (inactive)
48 | NC(N)=NCCCCN=C(N)N | -0.0916% (inactive)

biological target: Ubiquitin carboxyl-terminal hydrolase 1 (Homo sapiens) (UniProt O94782); assay: Inhibitors of USP1/UAF1: Pilot qHTS (AID 504865); conditions: purified USP1/UAF1, Ub-rhodamine cleavage fluorescence; series mostly up to 114 µM; activity change, negative = inhibition: at the top concentration; further: nearly all actives have a fitted effect of over 35% in size; further: potency means the concentration at half of the fitted maximal effect;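 on activity change, negative = inhibition: rhodamine fluorescence freed from ubiquitin-rhodamine substrate followed over time; top concentration of the series differs between compounds; on the % scale 0 is the no-effect control and ±100 the full control effect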
Sequence (O94782 whole entry, looked up): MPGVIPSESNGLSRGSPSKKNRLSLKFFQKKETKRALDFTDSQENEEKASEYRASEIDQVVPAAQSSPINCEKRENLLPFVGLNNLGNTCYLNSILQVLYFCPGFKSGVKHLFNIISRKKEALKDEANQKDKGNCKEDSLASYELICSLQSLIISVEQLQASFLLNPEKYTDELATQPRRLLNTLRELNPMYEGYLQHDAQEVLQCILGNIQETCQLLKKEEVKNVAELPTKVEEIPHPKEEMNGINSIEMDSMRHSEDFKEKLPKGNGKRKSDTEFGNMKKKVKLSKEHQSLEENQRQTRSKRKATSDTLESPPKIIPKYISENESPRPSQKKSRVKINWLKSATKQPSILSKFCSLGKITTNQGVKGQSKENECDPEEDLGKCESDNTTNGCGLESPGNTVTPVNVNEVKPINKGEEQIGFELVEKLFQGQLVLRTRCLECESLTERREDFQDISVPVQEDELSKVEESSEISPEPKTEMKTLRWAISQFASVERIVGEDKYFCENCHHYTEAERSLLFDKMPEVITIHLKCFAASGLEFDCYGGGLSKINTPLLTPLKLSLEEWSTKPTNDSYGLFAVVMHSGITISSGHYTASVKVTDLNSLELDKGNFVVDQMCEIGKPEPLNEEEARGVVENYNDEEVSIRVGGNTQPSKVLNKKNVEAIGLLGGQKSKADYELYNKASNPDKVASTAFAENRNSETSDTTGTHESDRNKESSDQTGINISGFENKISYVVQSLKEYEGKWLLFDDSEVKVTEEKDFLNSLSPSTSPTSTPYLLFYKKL
How it was run: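 Enzyme-free wells gave the negative control, while test wells held 1nM USP1/UAF1 preincubated with compound for 15 min at room temperature. Ub-Rho at 150nM final started the reaction, and fluorescence at 480/540 nm was recorded kinetically.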

Row | SMILES | activity change, negative = inhibition | Potency
49 | CCN(CC)CCNC(=O)c1ccc(NS(C)(=O)=O)cc1 | 5.22% (inactive) | –
50 | O=C1NC(=O)/C(=C/c2ccc3c(c2)OC(F)(F)O3)S1 | -13.9% (inactive) | –
51 | O=C(CCCCC(=O)Nc1c(I)cc(I)c(C(=O)O)c1I)Nc1c(I)cc(I)c(C(=O)O)c1I | -8.18% [at 54.9 µM] (inactive) | –
52 | Nc1ccc2cc3ccc(N)cc3nc2c1 | -3.65% (inactive) | –
53 | Nc1ncnc2n[nH]c(Nc3ccc(F)cc3)c12 | -8.34% (inactive) | –
54 | COC(=O)C1=CO[C@@H](O)[C@@H]2C(CO)=CC[C@H]12 | -6.89% (inactive) | –
55 | N[C@@H](Cn1ccc(=O)c(O)c1)C(=O)O | -0.886% (inactive) | –
56 | O=C1NC(c2cccc([N+](=O)[O-])c2)=CCN1c1ccccc1O | -6.54% (inactive) | –
57 | Brc1ccc([C@H]2CN3CCSC3=N2)cc1 | -2.66% (inactive) | –
58 | O=C(Nc1ccc(Cl)cc1)Nc1ccc(Cl)c(Cl)c1 | -11% (inactive) | –
59 | CCCCCCCCCCCCCC[N+](C)(C)C | – | 50.1 µM (active)
60 | Nc1c2ccccc2nc2ccccc12 | – | inactive
61 | COc1cccc2c1[C@@H]1CN(CCCCn3c(=O)[nH]c4c(sc5ncc(-c6ccccc6)nc54)c3=O)C[C@@H]1CO2 | -13.7% (inactive) | –
62 | C[N+](C)(C)CCO | – | inactive
63 | COc1ccccc1N1CCN(CCN2C(=O)CC3(CCCC3)CC2=O)CC1 | -5.26% (inactive) | –
64 | CC(=O)OCC[N+](C)(C)C | -2.08% (inactive) | –
65 | Cn1cnc2c(NCc3ccccc3)nc(NCCO)nc21 | 2.41% (inactive) | –
66 | CN1CCCN(C(c2ccccc2)c2ccc(Cl)cc2)CC1 (stereo not given) | 0.205% (inactive) | –
67 | O=S(=O)(O)c1ccc2nc(-c3ccccc3)[nH]c2c1 | -12.6% (inactive) | –
68 | CN1CCC(Nc2ncc3ncnc(Nc4ccc(F)c(Cl)c4)c3n2)CC1 | -7.62% (inactive) | –
69 | Nc1ncnc2nc[nH]c12 | -3.04% (inactive) | –
70 | NC(N)=NCCCCN=C(N)N | – | inactive
